Experimental data from PubChem BioAssay (Tox21).
Values joined by “and” are separate entries in the source; they are usually repeats but may differ in a detail not shown here. Equal values may be shown once. Records with an inconclusive call do not appear. A structure can be active in one record and inactive in another. Active and inactive are the calls of the source. Unless noted, calls come from the whole dose curve; as a rule, active = well fitted curve in the direction sought with a large enough effect in the repeat runs; inconclusive = weak or mixed curves; inactive = no such curve, though single readings can be large; an effect the other way counts as inactive or inconclusive.

Legend:
[1] = qHTS assay for small molecule agonists of the p53 signaling pathway (AID 651631; calls by dose curve; note: nearly all actives have a fitted effect of over 15% in size; note: potency is the fitted concentration of half-maximal effect)
How it was run: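 Beta-lactamase reporter activity under p53 response elements was quantified in HCT-116 cells by FRET fluorescence, following 16 h incubation with test compounds at 37 °C and 2 h substrate development at room temperature.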

[2] = qHTS assay for small molecules that induce genotoxicity in human embryonic kidney cells expressing luciferase-tagged ATAD5 (AID 651632); note: nearly all actives have a fitted effect of over 15% in size; note: potency is the fitted concentration of half-maximal effect
How it was run: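 Test compounds were delivered by pin tool onto HEK293T reporter cells (2,000/well) expressing ATAD5 fused to luciferase. After 16 hr at 37C, 5% CO2, Amplite was added for 30 min at room temperature and luminescence was measured.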

[3] = qHTS assay for small molecule agonists of the p53 signaling pathway - cell viability (AID 651633; calls by dose curve; note: nearly all actives have a fitted effect of over 30% in size; note: potency is the fitted concentration of half-maximal effect)
How it was run: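 Viability counter-read: CellTiter-Glo luminescence (30 min, room temperature) in the same p53RE-bla plates. These plates had been exposed to compounds for 16 h at 37 C.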

[4] = qHTS assay for small molecules that induce genotoxicity in human embryonic kidney cells expressing luciferase-tagged ATAD5 - cell viability (AID 651634; calls by dose curve; note: nearly all actives have a fitted effect of over 25% in size; note: potency is the fitted concentration of half-maximal effect)
How it was run: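 Quantitative high-throughput format. HEK293T cells expressing ATAD5 fused to luciferase were plated at 2,000 cells/well and treated 15.5 hr with compound versus DMSO. Viability was determined by fluorescent live-cell protease substrate, 30 min at 37C.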

[5] = qHTS assay for small molecule disruptors of the mitochondrial membrane potential - cell viability (AID 720634; calls by dose curve; note: nearly all actives have a fitted effect of over 20% in size; note: potency is the fitted concentration of half-maximal effect)
How it was run: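 Same-well counter-screen: following the MMP dye addition, CellTiter-Glo was added to 1 hr compound-treated HepG2 cells and luminescence read after 30 min at room temperature.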

[6] = qHTS assay for small molecule disruptors of the mitochondrial membrane potential (AID 720635); note: potency is the fitted concentration of half-maximal effect
How it was run: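 Mitochondrial membrane potential tracked with Mito-MPS dye, red aggregates (ex 540/em 590 nm) against green monomers (ex 490/em 535 nm). Compound treatment 1 hr at 37C, dye 30 min in HepG2.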

[7] = qHTS assay to test for compound auto fluorescence at 590 nm (red) in HepG2 cells (AID 720674)
How it was run: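 Red autofluorescence (Ex/Em 540/590 nm, Rose Bengal sodium equivalents) was measured in HepG2 cells, 2,000 per well in MEM plus 10% FBS, plated overnight at 37 C. Readings were taken 1 hr after adding 23 nL compound or DMSO, at 37 C and 5% CO2.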

[8] = qHTS assay to test for compound auto fluorescence at 535 nm (green) in HepG2 cells (AID 720675)
[9] = qHTS assay to test for compound auto fluorescence at 460 nm (blue) in HEK293 cells (AID 720678)
How it was run: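 Measured: blue fluorescence (Ex 405/Em 460 nm) of compound-treated HEK293 cells, incubated overnight at 37C with 5% CO2 and scaled to triamterene equivalents.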

[10] = qHTS assay to test for compound auto fluorescence at 590 nm (red) in HEK293 cells (AID 720679)
How it was run: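 Using HEK293 cells at 2,000 per well, the screen added 23 nL of each compound after cell attachment and incubated overnight (37C, 5% CO2). The plate reader then captured red-label fluorescence, Ex/Em 540/590nm.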

Measured: Potency

CCCCC/C(C=O)=C\c1ccccc1
inactive: [1] | [2] | [3] | [4] | [5] | [6] | [7] | [8] | [9] | [10]

CCCCNC(=O)NS(=O)(=O)c1ccc(N)cc1
inactive: [1] | [2] | [3] | [4] | [5] | [6] | [7] | [8] | [9] | [10]

C[C@]12C[C@H](O)[C@H]3[C@@H](CCC4=CC(=O)CC[C@@]43C)[C@@H]1CC[C@@H]2C(=O)CO
inactive: [1] | [2] | [3] | [4] | [5] | [6] | [7] | [8] | [9] | [10]

O=c1cc[nH]c(=O)[nH]1
inactive: [1] | [2] | [3] | [4] | [5] | [6] | [7] | [8] | [9] | [10]

OCCCc1ccccc1
inactive: [1] | [2] | [3] | [4] | [5] | [6] | [7] | [8] | [9] | [10]

CCN1CCCC1=O
inactive: [1] | [2] | [3] | [4] | [5] | [6] | [7] | [8] | [9] | [10]

CC1=NN(c2ccccc2)C(=O)C1
active: [6] 11.9 µM and 61.5 µM
inactive: [1] | [2] | [3] | [4] | [5] | [7] | [8] | [9] | [10]

C/C=C/c1ccc(O)c(OC)c1
inactive: [1] | [2] | [3] | [4] | [5] | [7] | [8] | [9] | [10]
active: [6] 61.1 µM

COc1ccc(O)cc1
inactive: [1] | [2] | [3] | [4] | [5] | [6] | [7] | [8] | [9] | [10]

CCCCOCCOCCOC(C)=O
inactive: [1] | [2] | [3] | [4] | [5] | [6] | [7] | [8] | [9] | [10]

Oc1cccc(O)c1
inactive: [1] | [2] | [3] | [4] | [5] | [6] | [7] | [8] | [9] | [10]

COc1ccccc1O
inactive: [2] | [3] | [4] | [5] | [6] | [7] | [8] | [9] | [10]
inactive and 4.35 µM (active): [1]

O=C(O)Cc1cccc2ccccc12
inactive: [1] | [2] | [3] | [4] | [5] | [7] | [8] | [9] | [10]

COc1cc(C=O)ccc1O
inactive: [1] | [2] | [3] | [4] | [5] | [6] | [7] | [8] | [9] | [10]

Cc1cccc(C)c1O
inactive: [1] | [2] | [3] | [4] | [5] | [6] | [7] | [8] | [9] | [10]

C#C[C@]1(O)CC[C@H]2[C@@H]3CCc4cc(O)ccc4[C@H]3CC[C@@]21C
inactive: [2] | [3] | [5] | [7] | [8] | [9] | [10]
active: [1] 8.41 µM and 7.64 µM and 6.11 µM | [4] 15.2 µM | [6] 13.3 µM and 13.6 µM and 17.2 µM

C#C[C@]1(O)CC[C@H]2[C@@H]3CCC4=CC(=O)CC[C@@H]4[C@H]3CC[C@@]21CC
inactive and 48.6 µM (active): [5]
inactive: [1] | [2] | [3] | [4] | [6] | [7] | [8] | [9] | [10]

NC(=O)N1c2ccccc2C=Cc2ccccc21
inactive: [2] | [3] | [4] | [5] | [6] | [7] | [8] | [9] | [10]

N[C@@H](Cc1c[nH]c2ccc(O)cc12)C(=O)O
inactive: [2] | [3] | [4] | [5] | [7] | [8] | [9] | [10]
active: [6] 26.6 µM and 941 nM

NC(N)=NC(N)=NCCc1ccccc1
inactive: [2] | [3] | [4] | [5] | [6] | [7] | [8] | [9] | [10]

Cn1cnc2c1c(=O)[nH]c(=O)n2C
inactive: [2] | [3] | [4] | [5] | [6] | [7] | [8] | [9] | [10]

C[C@]12CC[C@@H]3c4ccc(O)cc4CC[C@H]3[C@@H]1CCC2=O
active: [6] 13.3 µM and 6.87 µM
inactive: [4] | [5] | [7] | [8] | [9] | [10]

O=c1c(-c2ccc(O)cc2)coc2cc(O)cc(O)c12
active: [6] 5.96 µM and 1.07 µM and 8.63 µM
inactive: [3] | [5] | [7] | [8] | [9] | [10]

CCCCOC(=O)CCCCCCCCC(=O)OCCCC
inactive: [2] | [3] | [4] | [5] | [6] | [7] | [8] | [9] | [10]

NC(=O)N/N=C/c1ccc([N+](=O)[O-])o1
active: [6] 15.4 µM
inactive: [1] | [2] | [3] | [5] | [7] | [8] | [9] | [10]

CC(C)(C)NCC(O)c1ccc(O)c(CO)c1 (configuration not stated)
inactive: [1] | [2] | [3] | [5] | [6] | [7] | [8] | [9] | [10]

COC1=CC(=O)C[C@@H](C)[C@]12Oc1c(Cl)c(OC)cc(OC)c1C2=O
inactive: [4] | [5] | [6] | [7] | [8] | [9] | [10]

CCn1cc(C(=O)O)c(=O)c2ccc(C)nc21
inactive: [2] | [5] | [6] | [7] | [8] | [9] | [10]

c1ccc2[nH]c(-c3cscn3)nc2c1
inactive: [3] | [4] | [5] | [7] | [8] | [9] | [10]

CCCCCCCCCCCCCCCCCC(=O)OCC(O)CO (configuration not stated)
inactive: [2] | [3] | [4] | [5] | [6] | [7] | [8] | [9] | [10]

Cc1cnc(NC(=O)C2=C(O)c3ccccc3S(=O)(=O)N2C)s1
inactive: [1] | [2] | [3] | [5] | [7] | [8] | [9] | [10]

Cc1c(N(C)C)c(=O)n(-c2ccccc2)n1C
inactive: [2] | [3] | [4] | [5] | [6] | [7] | [8] | [9] | [10]

O=C(O)CN(CC(=O)O)CC(=O)O
inactive: [1] | [2] | [3] | [4] | [7] | [8] | [9] | [10]

COC(=O)c1ccc(O)cc1
inactive: [1] | [2] | [3] | [4] | [7] | [8] | [9] | [10]

O=C(OCc1ccccc1)c1ccccc1
inactive: [2] | [3] | [4] | [5] | [6] | [7] | [8] | [9] | [10]

COc1cc2c(c(OC)c1OC)-c1ccc(OC)c(=O)cc1[C@@H](NC(C)=O)CC2
inactive: [3] | [5] | [7] | [8] | [9] | [10]
active: [2] 266 nM and 48 nM and 54.5 nM | [4] 335 nM and 9.6 nM and 7.7 nM | [6] 3.35 µM and 1.52 µM and 1.37 µM

CN/C(=C\[N+](=O)[O-])NCCSCc1ccc(CN(C)C)o1
inactive: [1] | [2] | [3] | [5] | [6] | [7] | [8] | [9] | [10]

N[C@@H](Cc1c[nH]c2ccccc12)C(=O)O
inactive: [3] | [4] | [5] | [6] | [7] | [8] | [9] | [10]

CCc1cc(C(N)=S)ccn1
inactive: [1] | [3] | [4] | [5] | [6] | [7] | [8] | [9] | [10]

O=C1OC(c2ccc(O)cc2)(c2ccc(O)cc2)c2ccccc21
inactive: [2] | [3] | [4] | [5] | [7] | [8] | [9] | [10]
active: [6] 21.1 µM and 48.2 µM and 68.6 µM

NCCNc1cccc2ccccc12
inactive: [2] | [3] | [4] | [5] | [7] | [8] | [9] | [10]

CC1=C(/C=C/C(C)=C/C=C/C(C)=C/C(=O)O)C(C)(C)CCC1
inactive and 27.3 µM (active): [6]
inactive and 68.7 µM (active): [3]
inactive: [2] | [4] | [5] | [7] | [8] | [9] | [10]

COc1cc(O)c(C(=O)c2ccccc2)cc1S(=O)(=O)O
inactive: [2] | [3] | [4] | [5] | [6] | [7] | [8] | [9] | [10]

CC(=O)/C=C/C1=C(C)CCCC1(C)C
inactive: [2] | [3] | [4] | [5] | [7] | [8] | [9] | [10]

Nc1ccc(N=Nc2ccccc2)c(N)n1
active: [2] 11.9 µM and 8.68 µM and 9.69 µM | [4] 23.7 µM and 54.8 µM | [6] 10.6 µM and 30.8 µM and 19.3 µM
inactive: [3] | [5] | [7] | [8] | [9] | [10]

CN(C)C=O
inactive: [1] | [2] | [3] | [4] | [7] | [8] | [9] | [10]

CC(C)(C)CC(C)(C)c1ccc(O)c(-n2nc3ccccc3n2)c1
active: [3] 49.2 µM and 48.6 µM | [6] 10.6 µM and 24.7 µM and 30.6 µM
inactive: [2] | [4] | [5] | [7] | [8] | [9] | [10]
